From PubChem BioAssay (NCI)
Compounds without any hit were thinned out: in the full panel of roughly 83,000, 20% have a hit.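 The endpoint reported here, percent growth, reads 100 for growth as untreated, 0 for no net growth and -100 for all cells dead.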 A number with no mark means an inactive call. Activity calls are given as the source filed them. The calls were made as follows: active = growth percent below 10; inactive = the rest.

Key:
Test in all cases: NCI-60 one-dose screen, 48 h (100 = growth as untreated, 0 = no growth, -100 = all killed)
Details in all cases: 10 µM unless noted
DU-145 prostate = system: DU-145 prostate
K-562 leukemia = system: K-562 leukemia
MALME-3M melanoma = system: MALME-3M melanoma
MDA-MB-231 breast = system: MDA-MB-231 breast
RXF 393 renal = system: RXF 393 renal
SF-268 CNS = system: SF-268 CNS
SF-295 CNS = system: SF-295 CNS
SF-539 CNS = system: SF-539 CNS
UACC-257 melanoma = system: UACC-257 melanoma
M14 melanoma = system: M14 melanoma
HCT-15 colon = system: HCT-15 colon
HT29 colon = system: HT29 colon
SNB-75 CNS = system: SNB-75 CNS
SNB-19 CNS = system: SNB-19 CNS
U251 CNS = system: U251 CNS
PC-3 prostate = system: PC-3 prostate
SK-MEL-5 melanoma = system: SK-MEL-5 melanoma
UACC-62 melanoma = system: UACC-62 melanoma
LOX IMVI melanoma = system: LOX IMVI melanoma
SK-MEL-28 melanoma = system: SK-MEL-28 melanoma

| Structure (SMILES) | growth (DU-145 prostate) | growth (K-562 leukemia) | growth (MALME-3M melanoma) | growth (MDA-MB-231 breast) | growth (RXF 393 renal) | growth (SF-268 CNS) | growth (SF-295 CNS) | growth (SF-539 CNS) | growth (UACC-257 melanoma) | growth (M14 melanoma) | growth (HCT-15 colon) | growth (HT29 colon) | growth (SNB-75 CNS) | growth (SNB-19 CNS) | growth (U251 CNS) | growth (PC-3 prostate) | growth (SK-MEL-5 melanoma) | growth (UACC-62 melanoma) | growth (LOX IMVI melanoma) | growth (SK-MEL-28 melanoma) |
| --- | --- | --- | --- | --- | --- | --- | --- | --- | --- | --- | --- | --- | --- | --- | --- | --- | --- | --- | --- | --- |
| CNC(=O)c1cc(Oc2ccc3nc(NC(=O)Nc4ccc(F)cc4F)sc3c2)ccn1 | 65.7% | 71.5% | 46.2% | 47.7% | 42.3% | 76.1% | 76.7% | 61.7% | 74.3% | 69.1% | 84% | 58.8% | 19.2% | 71.1% | 37% | 65.9% | 39% | 65.1% | 52.1% | 52.1% |
| Cc1ccc(C(F)(F)F)cc1N1CCN(C(=O)[C@H]2C[C@H]2c2ccc(C(F)(F)F)nc2)CC1 | 105% | 78.1% | 94% | 91.3% | 92.8% | 91.3% | 94.7% | 88.6% | 92.7% | 97.5% | 93.2% | 79.8% | 92.2% | 90.5% | 94.2% | 77.7% | 81.6% | 74.8% | 96.2% | 100% |
| Nc1n[nH]c2cccc(C#Cc3cccc(C(=O)Nc4ccc(Cl)c(C(F)(F)F)c4)c3)c12 | 83.6% | 6.22% (active) | 14.9% | 40.4% | 66.9% | 61.7% | 66.6% | 33.5% | 48.2% | 23% | 56.4% | 26% | 65.7% | 89.1% | 69% | 59.6% | 46.7% | 22.2% | 18.1% | 24.7% |
| COc1ccc(C(=O)/C=C/Nc2cc(-c3ccccc3)nn2-c2ccccc2)cc1 | 99.7% | 80.8% | 100% | 93.4% | 85.5% | 90.2% | 95.2% | 95.2% | 90.8% | 93% | 88.1% | 99.4% | 94% | 92% | 93.2% | 86.8% | 93% | 72.2% | 92.9% | 99.5% |
| CC(C)(C)n1cc(-c2ccnc(NCCNS(=O)(=O)c3ccc(Br)cc3)c2)c(-c2cccc(O)c2)n1 | 49.8% | 6.18% (active) | 20.1% | 38.2% | 26.3% | 33.1% | 31.8% | 46.5% | 36% | 21.9% | -0.0275% (active) | -11% (active) | 19.4% | 52.3% | 21.7% | 25.4% | -19% (active) | 49.6% | 12.7% | 38.5% |
| Cc1ccc(-c2nnc(SCc3nc(N)nc(Nc4ccccc4F)n3)n2-c2ccccc2)cc1 | 102% | 89.9% | 117% | 91.9% | 80.7% | 97.3% | 94.3% | 97% | 99.3% | 103% | 91.3% | 98.5% | 102% | 91.8% | 92.8% | 87.7% | 91.5% | 86% | 100% | 97.5% |
| CCCN1C2CCC1/C(=C\c1ccc(OC)cc1)C(=O)/C2=C/c1ccc(OC)cc1 | 90% | 35.6% | 57.5% | 74.9% | 92.4% | 83.9% | 76.7% | 105% | 44.4% | 62.1% | 71.1% | 58% | 84.9% | 86.7% | 70.3% | 64% | 64.1% | 49.7% | 74.8% | 82.7% |
